# Data published in PubChem BioAssay.
# “And” between values parts separate entries of the source, which are not always exact repeats. Equal entries are not always repeated. Records with an inconclusive call do not appear. The source made the active and inactive calls.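 Rule for the calls, unless noted: active = normalized viability below 100% at a tested concentration; inactive = the rest.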
# Columns and labels:
# [1] = system: Aerobactin synthetase IucA (Klebsiella pneumoniae); test: inhibition of K. pneumoniae IucA enzyme – biochemical, Tocris library, absorbance (AID 1345561; call rule not given here;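 note: 100% = enzyme without compound and 0% = no enzyme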); details: purified IucA enzyme assay, absorbance (OD) read-out; stronger effect = lower value;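 tested at 8 µM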
# [2] = viability loss in pontine glioma line – cell-based, JHH-DIPG-1, MIPE4.0, CellTiter-Glo, qHTS, dose response (AID 1347062; cut-off not given, nearly all actives have AC50 up to about 27 µM); details: JHH-DIPG-1 viability, CellTiter-Glo ATP luminescence
# [3] = viability loss in pontine glioma line – cell-based, SU-DIPG-IV, MIPE4.0, CellTiter-Glo, qHTS, dose response (AID 1347063; cut-off not given, nearly all actives have AC50 up to about 30 µM;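 note: compound exposure lasted 48 hours before the viability readout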); details: CellTiter-Glo ATP luminescence
# [4] = viability loss in pontine glioma line – cell-based, SU-DIPG-XXV, MIPE5.0, CellTiter-Glo, qHTS, dose response (AID 1347065; cut-off not given, nearly all actives have AC50 up to about 26 µM;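 note: cells exposed to compound for 48 hours before ATP readout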); details: CellTiter-Glo ATP luminescence
# [5] = viability loss with induced miR-34 in A549 – imaging, A549 dox-inducible miR-34, nuclei and caspase counts, primary screen (AID 1347080;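 active = compounds whose cell count with miR-34 switched on is under 0.7 times the count with it off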); details: A549 miR-34 inducible, Hoechst nuclei count, 48 h
# [6] = compounds altering HSF1 focus formation in cells – imaging, Selleck Cancer Library (AID 1347162; in the data active = plate-normalised HSF1 focus index below about 0.46); details: human cells, HSF1 nuclear foci imaging, at 10 µM; SSMD: measured here: HSF1 foci SSMD mean; cell count: measured here: cell number; plate-normalised HSF1 focus index: stronger effect = lower value
# [7] = MELAS cybrid and Rieske KO viability enhancers – cell-based, MELAS cybrids, Rieske KO mouse fibroblasts, CellTiter-Glo, primary screen (AID 1508586;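 active = mean z-score across replicates of 1.96 or higher in either the MELAS or the Rieske mutant cell line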;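 note: z relative to plate mean and SD of compound and empty wells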); details: low glucose
# [8] = drug combination growth inhibition, ovarian cancer – cell-based, oncology-focused library, rucaparib conditional, profiling panel (AID 1508598); details: patient-derived ovarian cancer cells, CellTiter-Glo viability, 144 h, stronger effect = lower value
# [9] = galactose survival enhancers in mitochondrial complex I cybrids – cell-based, galactose medium, ATP luminescence, primary screen (AID 1645843;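 active = z-score of at least 1.8 in each of two replicates, scored against plate mean and spread of sample wells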;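 note: positive z means more ATP and so rescue of galactose-driven cybrid death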); details: complex I mutant cybrid cells, 72 h, stronger effect = higher value
# [10] = P. berghei load reduction in hepatocytes – cell-based, HepG2, luciferase luminescence, HepG2 viability, primary screen (AID 624349; in the data active = parasite load remaining mostly below about 12%, no sharp cut-off; inactive = mostly above about 10%;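 note: 100% = mean of DMSO negative control wells on the same plate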); details: P. berghei liver stage in HepG2, luciferase luminescence, concentration not given here; parasite load remaining: stronger effect = lower value; viability: measured here: HepG2 viability without parasites
# [11] = system: Hepatitis C virus NS3 helicase; test: blockers of NS3h binding to ssDNA – biochemical, fluorescence polarization, LOPAC1280 library, primary screen (AID 687035; in the data active = inhibition above about 37%); details: Purified HCV NS3 helicase, Cy5-dT15 ssDNA binding fluorescence polarization; stronger effect = higher value; concentration not given here
# [12] = compounds altering Cy5-DNA-NS3h complex signal – biochemical, LOPAC1280, artefact control for HCV NS3 helicase inhibitor project (AID 687037; call rule not given here); details: Cy5-DNA-NS3h complex fluorescence interference counterscreen
# [13] = growth inhibition of DIPG cells – cell-based, MIPE5.0 library, qHTS (AID 1347068; cut-off not given, nearly all actives have IC50 up to about 30 µM;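 for IC50: cells exposed to compound for 48 hours before viability readout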); details: SU-DIPG-XXV viability
# [14] = viability loss in pontine glioma line – cell-based, SU-DIPG-XVII, MIPE5.0, CellTiter-Glo, qHTS, dose response (AID 1347060; cut-off not given, nearly all actives have AC50 up to about 26 µM;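 note: cells exposed to compound for 48 hours before viability readout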); details: CellTiter-Glo ATP luminescence
# [15] = JHH-DIPG-1 glioma cell viability, MIPE5.0 library, CellTiter-Glo luminescence, qHTS (AID 1347067; cut-off not given, nearly all actives have AC50 up to about 26 µM;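 note: cells exposed to compound for 48 hours before readout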); details: JHH-DIPG-1 glioma viability, CellTiter-Glo ATP luminescence
# [16] = viability loss in pontine glioma line – cell-based, SU-DIPG-XIII, MIPE4.0, CellTiter-Glo, qHTS, dose response (AID 1347061; cut-off not given, nearly all actives have AC50 up to about 37 µM;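 note: cells exposed to compound for 48 hours before readout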); details: CellTiter-Glo ATP luminescence
# [17] = viability loss in pontine glioma line – cell-based, SU-DIPG-XIII, MIPE5.0, CellTiter-Glo, qHTS, dose response (AID 1347064; cut-off not given, nearly all actives have AC50 up to about 23 µM;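 note: cells exposed to compound for 48 hours before the viability read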); details: CellTiter-Glo ATP luminescence
# [18] = stronger effect = lower value, cell number ratio, induced over uninduced
# [19] = measured here: relative caspase fold change +Dox/-Dox
# [20] = measured here: total cells with miR-34 induction, stronger effect = lower value
# [21] = measured here: total cells without miR-34 induction
structure (smiles),measurement,setting,value
O=C(O)Cc1cccc(OCCCN(Cc2cccc(C(F)(F)F)c2Cl)CC(c2ccccc2)c2ccccc2)c1,remaining activity,[1],110% (inactive)
same,outcome,[2],inactive
same,AC50,[3],20.9 µM (active)
same,AC50,[4],20.9 µM (active)
same,fold change,[5]; [18],0.882 (inactive) and 1.33 (inactive)
same,fold change,[5]; [19],0.748 and 1.3
same,cell count,[5]; [20],7570 and 3160
same,cell count,[5]; [21],8580 and 2370
same,SSMD,[6],0.414
same,cell count,[6],6290
same,plate-normalised HSF1 focus index,[6],1.02 (inactive)
same,z-score,"[7]; MELAS cybrid survival, CellTiter-Glo 48 h, stronger effect = higher value",-0.168 (inactive)
same,z-score,"[7]; Rieske KO mouse fibroblast survival, CellTiter-Glo 72 h",-0.731
same,viability,"[8]; at 0.000305 µM, OCI-C5x cells, with rucaparib 10 µM, 100% = cells with rucaparib alone",118% (inactive)
same,viability,"[8]; at 0.000305 µM, OCI-C5x cells, without rucaparib",117% (inactive)
same,viability,"[8]; at 0.000305 µM, OCI-P5x cells, with rucaparib 20 µM, 100% = cells with rucaparib alone",107% (inactive)
same,viability,"[8]; at 0.000305 µM, OCI-P5x cells, without rucaparib",111% (inactive)
same,viability,"[8]; at 0.00122 µM, OCI-C5x cells, with rucaparib 10 µM, 100% = cells with rucaparib alone",118% (inactive)
same,viability,"[8]; at 0.00122 µM, OCI-C5x cells, without rucaparib",129% (inactive)
same,viability,"[8]; at 0.00122 µM, OCI-P5x cells, with rucaparib 20 µM, 100% = cells with rucaparib alone",108% (inactive)
same,viability,"[8]; at 0.00122 µM, OCI-P5x cells, without rucaparib",95.8% (active)
same,viability,"[8]; at 0.00488 µM, OCI-C5x cells, with rucaparib 10 µM, 100% = cells with rucaparib alone",115% (inactive)
same,viability,"[8]; at 0.00488 µM, OCI-C5x cells, without rucaparib",125% (inactive)
same,viability,"[8]; at 0.00488 µM, OCI-P5x cells, with rucaparib 20 µM, 100% = cells with rucaparib alone",106% (inactive)
same,viability,"[8]; at 0.00488 µM, OCI-P5x cells, without rucaparib",108% (inactive)
same,viability,"[8]; at 0.0195 µM, OCI-C5x cells, with rucaparib 10 µM, 100% = cells with rucaparib alone",113% (inactive)
same,viability,"[8]; at 0.0195 µM, OCI-C5x cells, without rucaparib",125% (inactive)
same,viability,"[8]; at 0.0195 µM, OCI-P5x cells, with rucaparib 20 µM, 100% = cells with rucaparib alone",101% (inactive)
same,viability,"[8]; at 0.0195 µM, OCI-P5x cells, without rucaparib",105% (inactive)
same,viability,"[8]; at 0.0781 µM, OCI-C5x cells, with rucaparib 10 µM, 100% = cells with rucaparib alone",114% (inactive)
same,viability,"[8]; at 0.0781 µM, OCI-C5x cells, without rucaparib",123% (inactive)
same,viability,"[8]; at 0.0781 µM, OCI-P5x cells, with rucaparib 20 µM, 100% = cells with rucaparib alone",109% (inactive)
same,viability,"[8]; at 0.0781 µM, OCI-P5x cells, without rucaparib",103% (inactive)
same,viability,"[8]; at 0.313 µM, OCI-C5x cells, with rucaparib 10 µM, 100% = cells with rucaparib alone",114% (inactive)
same,viability,"[8]; at 0.313 µM, OCI-C5x cells, without rucaparib",119% (inactive)
same,viability,"[8]; at 0.313 µM, OCI-P5x cells, with rucaparib 20 µM, 100% = cells with rucaparib alone",93.8% (active)
same,viability,"[8]; at 0.313 µM, OCI-P5x cells, without rucaparib",96.5% (active)
same,viability,"[8]; at 1.25 µM, OCI-C5x cells, with rucaparib 10 µM, 100% = cells with rucaparib alone",111% (inactive)
same,viability,"[8]; at 1.25 µM, OCI-C5x cells, without rucaparib",114% (inactive)
same,viability,"[8]; at 1.25 µM, OCI-P5x cells, with rucaparib 20 µM, 100% = cells with rucaparib alone",96.5% (active)
same,viability,"[8]; at 1.25 µM, OCI-P5x cells, without rucaparib",92.3% (active)
same,viability,"[8]; at 5 µM, OCI-C5x cells, with rucaparib 10 µM, 100% = cells with rucaparib alone",92.1% (active)
same,viability,"[8]; at 5 µM, OCI-C5x cells, without rucaparib",100% (inactive)
same,viability,"[8]; at 5 µM, OCI-P5x cells, with rucaparib 20 µM, 100% = cells with rucaparib alone",43.4% (active)
same,viability,"[8]; at 5 µM, OCI-P5x cells, without rucaparib",87.5% (active)
same,z-score,[9],-0.7 (inactive)
N#C/C(=C\c1ccc(O)c(O)c1)C(=O)NCc1ccccc1,parasite load remaining,[10],29.1% (inactive)
same,viability,[10],65.5%
same,inhibition,[11],0% (inactive)
same,fluorescence ratio (interference),[12],1 (inactive)
same,remaining activity,[1],113% (inactive)
same,outcome,[2],inactive
same,outcome,[13],inactive
same,fold change,[5]; [18],1.1 (inactive) and 0.928 (inactive)
same,fold change,[5]; [19],1.17 and 1.42
same,cell count,[5]; [20],2450 and 8410
same,cell count,[5]; [21],2230 and 9060
same,z-score,[9],-0.425 (inactive)
COc1cc2c(cc1O)CC[C@@H]1[C@@H]2CC[C@]2(C)[C@@H](O)CC[C@@H]12,inhibition,[11],-1% (inactive)
same,fluorescence ratio (interference),[12],1 (inactive)
same,remaining activity,[1],112% (inactive)
same,AC50,[14],1.32 µM (active)
same,AC50,[4],1.48 µM (active)
same,AC50,[15],3.72 µM (active)
same,fold change,[5]; [18],1.15 (inactive) and 1.13 (inactive)
same,fold change,[5]; [19],0.815 and 0.616
same,cell count,[5]; [20],2600 and 1620
same,cell count,[5]; [21],2270 and 1440
same,SSMD,[6],1.78
same,cell count,[6],7300
same,plate-normalised HSF1 focus index,[6],1.07 (inactive)
same,z-score,[9],0.06 (inactive) and 0.18 (inactive)
Cc1ccccc1C(=O)c1ccc(Nc2ccc(Br)cc2N)cc1Cl,parasite load remaining,[10],40.9% (inactive)
same,viability,[10],76.7%
same,remaining activity,[1],120% (inactive)
same,outcome,[16],inactive
same,AC50,[17],20.9 µM (active)
same,AC50,[4],18.6 µM (active)
same,AC50,[15],23.5 µM (active)
same,IC50,[13],23.5 µM (active)
same,fold change,[5]; [18],0.938 (inactive)
same,fold change,[5]; [19],1.33
same,cell count,[5]; [20],6770
same,cell count,[5]; [21],7220
same,z-score,[9],-0.695 (inactive)
